# This is a sample that favours compounds with a hit; in the whole collection about 8.8% have one here.
# HT1080 IDH1KD tx: kills HT-1080 cells with IDH1 knockdown. HT-1080 IDH1 knockdown viability, ATP luminescence, 48 h. Potency, µM (doses to about 46.1 µM), actives largely listed as cytotoxic. actives 2% (n = 360,000). AID 686971
#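 % activity derives from luminescence (CellTiter-Glo), normalised to DMSO and no-cell wells. HT-1080-IDH1KD cells, 750/well, had 48 h compound exposure at 37 °C.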
# IL-1B inflam inh: inhibitors of inflammasome signaling (IL-1 beta secretion); THP-1 LPS/ATP IL-1B secretion, AlphaLISA, 16 h; stronger effect = lower value; activity change, % at 57.5 µM; actives 4.7% (n = 360,000); AID 743279; in the data active = activity change below about -50%; inconclusive = mostly about -30% to -49%
#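 THP-1 cells pretreated 1 hr with compounds (up to 57.5 uM final), then stimulated with LPS (250 ng/mL final) plus ATP (1.25 mM final); secreted IL-1B measured by AlphaLISA after 16 hr, decreased signal indicating inhibition.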
# KB-V1 cytotox: kills drug-selected multidrug resistant KB-V1 cells. KB-V1 MDR cells viability, CellTiter-Glo, 72 h. Potency, µM (top dose mostly 46.1 µM), actives largely listed as cytotoxic. actives 3.4% (n = 400,000); also: nearly all actives have a fitted effect of over 60% in size
#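 KB-V1 MDR subline cells in DMEM (phenol-red free, 10% FBS) exposed to compounds in qHTS concentration series for 72 h at 37 degrees C. Viability read by CellTiter-Glo luminescence; concentration-effect curves fitted after normalization and correction.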
# HT1080-NT tox: kills 2HG-producing HT-1080-NT fibrosarcoma cells. Potency, µM (doses to about 46.1 µM), actives largely listed as cytotoxic. HT-1080-NT fibrosarcoma viability, CellTiter-Glo ATP luminescence, 48 h. AID 686970. actives 1.6% (n = 360,000);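 also: NT is the 2HG producing partner of a matched IDH1 knockdown line; nearly all actives have a fitted effect of over 55% in size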
#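 A 48-hour cytotoxicity screen used HT-1080-NT cells plated 2 hours before compound delivery. ATP-based CellTiter-Glo luminescence measured viability, normalized to DMSO and no-cell controls.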
# KB-3-1 tox: KB-3-1 parental cell cytotoxicity; KB-3-1 viability, CellTiter-Glo ATP luminescence, 72 h; AID 1347075; actives 1.4% (n = 400,000); Potency, µM (series often up to 46.1 µM), actives largely listed as cytotoxic; also: nearly all actives have a fitted effect of over 60% in size
#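 Luminescent ATP read-out (CellTiter-Glo) measures survival of drug-naive KB-3-1 cells after 72 h compound exposure at 37 °C. Titration series was screened from lowest to highest concentration, with DMSO vehicle plates as background controls.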
# Hits are given with their value; 0 = inactive; ? = inconclusive; - = no result given; ! = not active in a repeat. Unless noted, calls follow the shape of the dose curve; as a rule, active = well fitted curve in the direction sought with a large enough effect; inconclusive = small, poorly fitted or top-dose-only effect, or another doubt; inactive = no such curve, though single readings can be large; an effect the other way counts as inactive or inconclusive.
SMILES,HT1080 IDH1KD tx,IL-1B inflam inh,KB-V1 cytotox,HT1080-NT tox,KB-3-1 tox
COc1cc(C(c2c(O)c3ccccc3oc2=O)c2c(C)n(C)n(-c3ccccc3)c2=O)ccc1OCC(=O)O (stereo not drawn),-,-,0,-,0
Cc1cccc(OP(=O)(Nc2ccc(F)cc2)Oc2cccc(C)c2)c1,?,-72,?,23µM,?
CC(=O)O[C@@H]1/C=C/[C@](C)(O)C[C@@H](C)C/C=C/[C@H]2[C@H](O)C(C)=C(C)[C@H]3[C@H](Cc4ccccc4)NC(=O)[C@@]123,?,0,0,2.6µM,?
COc1cccc(C2CC3C(=O)C=CC2N3Cc2ccccc2)c1 (stereo not drawn),0,?,?,0,?
O=C(NCCN1CCC(n2c(=O)[nH]c3ccccc32)CC1)c1ccc2ccccc2c1,?,-,?,0,?
O=C(CN1C(=O)CN=C(c2ccccc2)c2ccccc21)NCc1ccco1,0,0,0,0,0
Cc1ccccc1Cn1cccc(C(=O)Nc2cc(Cl)ccc2C#N)c1=O,-,-,?,-,0
Cc1ccc(N2C(=O)NC(=O)/C(=C\C=C\c3ccco3)C2=O)cc1C,0,-105,?,0,?
CC(C)(C)c1ccc(/C=C2\Oc3cc(OC(=O)N4CCOCC4)ccc3C2=O)cc1,18µM,-77,0,21µM,0
COCCOC(=O)c1c(N)n(Cc2ccc(OC)cc2)c2nc3ccccc3nc12,0,0,0,0,0
CC(C)c1ccc(NC(=O)Nc2nc(C(N)CCc3ccccc3)cs2)cc1 (stereo not drawn),13µM,-106,?,?,?
Cc1cccc(N2C(=O)NC(=O)/C(=C/c3ccc([N+](=O)[O-])o3)C2=O)c1,0,0,0,0,0
CC(C)OC(=O)c1c(N)n(Cc2ccco2)c2nc3ccccc3nc12,0,0,0,0,0
C[C@@H]1C[C@H](Nc2ccccc2)c2ccccc2N1C(=O)c1cccnc1,0,0,?,0,?
Cc1ccc(NC(=O)N(Cc2ccc3c(c2)OCO3)C2CCN(Cc3ccccc3)CC2)cc1Cl,-,-,0,-,?
COc1ccc(OC(=O)N2C/C(=C/c3ccccc3)C(=O)/C(=C\c3ccccc3)C2)cc1,8.2µM,-86.7,?,10.3µM,?
COc1ccc(N/N=C/c2c(O)n(-c3cccc(C)c3)c(=O)[nH]c2=O)cc1,11.6µM,0,0,11.6µM,?
COc1ccc(-n2c(SCCN(C)C)nc3ccccc3c2=O)cc1,0,0,0,0,0
CCC1(c2ccccc2)C(=O)N(COC)C(=O)N(COC)C1=O,0,0,0,0,0
CC(C)CNC(=O)c1c(N)n(Cc2ccc3c(c2)OCO3)c2nc3ccccc3nc12,16µM,?,?,21µM,?
Cc1ccc(NC(=O)c2snnc2C)cc1Cl,0,0,10µM,0,?
COc1cc(C(=O)OC2C[C@H]3CC[C@@H](C2)N3)ccc1O (stereo partly drawn),0,0,0,0,0
c1ccc(C(OCCN2CCN(c3ncccn3)CC2)c2ccccc2)cc1,0,-76.1,0,0,0
CC12CCC3C(CCCC4CC(=O)CCC43C)C1CCC2O (stereo not drawn),0,0,7.31µM,0,?
O=C(Nc1ccccc1)c1cccn(Cc2ccccc2)c1=O,?,0,?,0,?
SMILES,HT1080 IDH1KD tx,IL-1B inflam inh,KB-V1 cytotox,HT1080-NT tox,KB-3-1 tox
CCOC(=O)c1c(NS(=O)(=O)c2ccccc2)n(CCCOC)c2nc3ccccc3nc12,?,-96,0,?,0
COc1ccc(OC)c(N2C(=O)/C(=C/c3ccco3)C(=O)NC2=S)c1,0,0,0,0,0
Cc1cc(C(=O)OCC(=O)Nc2ccc(F)cc2)c(C)n1C1CC1,0,0,23µM,0,0
COC(=O)C1=C(c2ccc(F)cc2F)C[C@@H]2CC[C@H]1N2C(=O)NCc1ccc(C(F)(F)F)cc1,0,?,0,0,0
COC(=O)c1c(N)n(Cc2ccc(OC)cc2)c2nc3ccccc3nc12,0,0,0,0,0
CSCCC(c1nnnn1Cc1ccccc1)N1CCC(n2c(=O)[nH]c3ccccc32)CC1 (stereo not drawn),?,0,10.3µM,?,0
COc1ccc(OC)c(CC(=O)N(C)C2CCCN(Cc3ccccc3F)C2)c1 (stereo not drawn),0,0,0,0,0
CCOC(=O)[C@]12Cc3cc(C)ccc3[C@H]1N(CCC(=O)OC)C(=O)c1ccccc12,13µM,-113,4.1µM,16µM,13µM
COc1ccc(OC)c(N2C(=O)NC(=O)/C(=C/c3ccc([N+](=O)[O-])s3)C2=O)c1,0,-73,0,0,0
O=c1[nH]c2ccccc2n1C1CCN(C(c2nnnn2C2CCCCC2)C2CC2)CC1 (stereo not drawn),0,0,0,0,0
CCCCCn1c(=O)c(C(=O)Nc2cc(C)ccn2)c(O)c2ccccc21,0,0,?,0,0
CN1CC[C@@]2(C)c3cc(O)ccc3N(C)C2O1 (stereo partly drawn),-,-,0,-,0
Cc1cccc(-c2nc(CN3C(=O)CN=C(c4ccccc4)c4ccccc43)c(C)o2)c1,-,-,0,-,0
COCCCNC(=O)c1c(N)n(Cc2ccco2)c2nc3ccccc3nc12,0,-55,0,0,0
Cc1ccc(-n2c(O)c(/C=N/Nc3ccccc3)c(=O)[nH]c2=O)cc1C,6.51µM,0,?,?,0
C=Cc1cc(OC)c2c(c1)c(=O)oc1c2cc(OC)c2c(O)ccc(C3OC(C)C(O)C(C)(O)C3O)c21 (stereo not drawn),1.5µM,-100,18µM,9.2µM,?
C=C1[C@@H](C)[C@H]2[C@H](Cc3ccccc3)NC(=O)[C@]23OC(=O)/C=C/[C@H](O)CCC[C@@H](C)C/C=C/[C@H]3[C@@H]1O,0.731µM,0,?,1.3µM,0
COC(=O)C1=C(c2ccc(Cl)c(C(F)(F)F)c2)C[C@@H]2CC[C@H]1N2C(=O)NCc1ccco1,0,-65.1,0,0,0
O=C(Nc1cccc(C(F)(F)F)c1)OC1CN2CCC1CC2 (stereo not drawn),0,0,0,0,0
COCCOC(=O)c1c(N)n(Cc2ccco2)c2nc3ccccc3nc12,0,0,0,0,0
CCOC(=O)[C@]12Cc3cc(Cl)ccc3[C@H]1N(Cc1ccccc1)C(=O)c1ccccc12,0,0,23µM!,0,?
c1cc2n(c1)-c1c(ccc3c1OCO3)CNC2c1ccc2c(c1)OCO2 (stereo not drawn),?,0,18µM,?,?
CCCCCn1c(=O)c(C(=O)Nc2cnccn2)c(O)c2ccccc21,0,0,16.4µM,0,?
Clc1ccc(C(OCCN2CCCCC2)c2ccccc2)cc1 (stereo not drawn),?,-51.4,?,0,0
CCOc1cc2c(cc1OCC)-n1cccc1C(c1ccc(F)c(OC)c1)NC2 (stereo not drawn),0,?,0,0,0
CCCCn1c(=O)c(C(=O)Nc2ncccc2C)c(O)c2ccccc21,16.4µM,0,?,23.1µM,?
Cc1cccc(N2C(=O)NC(=O)/C(=C\C=C\c3ccco3)C2=O)c1,?,-96,0,?,?
Nc1ccccc1-[n+]1c(-c2ccccc2)cc(-c2ccccc2)cc1-c1ccccc1,?,-96,?,?,?
Cc1ccc2nc(NC(=O)c3cccn(Cc4ccc(Cl)cc4)c3=O)sc2c1,-,-,0,-,0

# Screening results (PubChem BioAssay)
